Records with an inconclusive call do not appear. Active and inactive are the calls of the source. Unless noted, the call rests on the fitted dose curve; in most records, active means well fitted curve in the direction sought with a large enough effect; inconclusive means small, poorly fitted or top-dose-only effect, or another doubt; inactive means no such curve, though single readings can be large; an effect the other way counts as inactive or inconclusive.

The text below walks through data of PubChem BioAssay (NCATS).

Ubiquitin carboxyl-terminal hydrolase 2 (Homo sapiens), sequence (O75604 whole entry, looked up): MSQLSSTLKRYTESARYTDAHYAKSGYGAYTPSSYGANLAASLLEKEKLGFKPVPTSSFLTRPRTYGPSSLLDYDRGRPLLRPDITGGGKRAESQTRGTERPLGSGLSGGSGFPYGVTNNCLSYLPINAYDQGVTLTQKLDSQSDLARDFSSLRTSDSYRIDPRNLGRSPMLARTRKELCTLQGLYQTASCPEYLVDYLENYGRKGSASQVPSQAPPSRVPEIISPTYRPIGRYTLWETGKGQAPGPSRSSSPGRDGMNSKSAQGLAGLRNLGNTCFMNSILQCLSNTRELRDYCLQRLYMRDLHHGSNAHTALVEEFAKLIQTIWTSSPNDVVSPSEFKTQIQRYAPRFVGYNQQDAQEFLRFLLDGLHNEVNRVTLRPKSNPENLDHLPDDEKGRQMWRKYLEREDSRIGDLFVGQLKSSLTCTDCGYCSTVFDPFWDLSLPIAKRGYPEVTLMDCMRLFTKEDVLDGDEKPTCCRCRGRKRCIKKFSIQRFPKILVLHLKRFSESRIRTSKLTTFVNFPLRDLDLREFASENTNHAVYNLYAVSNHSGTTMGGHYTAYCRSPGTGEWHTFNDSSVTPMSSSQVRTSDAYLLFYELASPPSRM

One assay concerns the target Ubiquitin carboxyl-terminal hydrolase 2 (Homo sapiens) (UniProt O75604). As to the kind of experiment: qHTS for Inhibitors of Ubiquitin-specific Protease USP2a Using CHOP2 as the Reporter: K484 Substrate (AID 652173).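 Further: cleavage of internally quenched K48 di-ubiquitin substrate measured as rising fluorescence over time; potency means the concentration at half of the fitted maximal effect; nearly all actives have a fitted effect of over 70% in size.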 The note with it: USP2 cleavage of DiUb K48 IQF substrate, fluorescence; series mostly up to 57.5 µM. The procedure, abridged: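 USP2 (dispensed at 5 nM) was pinned with compounds, then DiUb K48 internally quenched fluorescent substrate (dispensed at 100 nM) was added. The buffer was 20 mM Tris pH 8, 2 mM beta-mercaptoethanol and 0.05% CHAPS. Cleavage was read kinetically as rising fluorescence, Ex 525/Em 598.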
(qHTS replaces the single test concentration by a dilution series.)
Turning to `O=C(Nc1nc(-c2ccccc2)cs1)c1ccccc1[N+](=O)[O-]`, the Potency was 12.2 µM (active).

`O=C(Nc1nc(-c2ccccc2)cs1)c1ccccc1Cl`: the Potency was 13.7 µM (active).

With `Cc1ccc(S(=O)(=O)Nc2cccnc2C(=O)Nc2nc(-c3ccccc3)cs2)cc1`, the Potency is 1.37 µM (active).

In the case of `Cc1ccc(S(=O)(=O)Nc2cccc(C(=O)Nc3nc(-c4ccc(Cl)cc4)cs3)c2)cc1`, the Potency was 2.43 µM (active).

On to `COc1ccc(OC)c(C(=O)Nc2nc(-c3ccccc3)cs2)c1`, for which the Potency is 7.69 µM (active).

In the case of `Cc1ccc(S(=O)(=O)Nc2ccccc2C(=O)Nc2ccc(-c3ccccc3)nc2)cc1`, the Potency was 4.85 µM (active).

Turning to `Cc1ccc(S(=O)(=O)Nc2cc(Cl)cc(C(=O)Nc3nc(-c4ccccc4)cs3)c2)cc1`, the Potency was 3.06 µM (active).

Test system in another assay: not listed separately
As to the kind of experiment: qHTS profiling for inhibitors of Plasmodium falciparum (3D7) proliferation (AID 743322).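 Further: infected erythrocytes exposed to compound for 72 h before lysis; 100% = DMSO vehicle wells and 0% = 0.29 µM artemisinin.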 The note with it: P. falciparum 3D7 proliferation; at 28.7 µM (top of the series). The procedure, abridged:
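Erythrocytes infected with P. falciparum (0.3% parasitemia, 2.5% hematocrit) incubated with compounds 72 h at 37 C, 5% CO2. Lysis with saponin/Triton buffer containing SYBR Green I, overnight at room temperature in the dark; DNA fluorescence (485/535 nm) normalised to 0.29 uM artemisinin and DMSO.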
With `CC(C)(C)c1cc(O)c(CN)c(C(C)(C)C)c1`, the remaining parasite growth % (stronger effect = lower value) is -0.824%.

With `N[C@@H](Cc1ccc(O[S+](=O)([O-])c2cccc3cnccc23)cc1)C(=O)N1CCN(c2ccccc2)CC1`, the remaining parasite growth % (stronger effect = lower value) was -0.448%.

As for `CC(C)(C)OC(=O)N[C@@H](Cc1ccc(O[S+](=O)([O-])c2cccc3cnccc23)cc1)C(=O)N1CCN(c2ccccc2)CC1`, the remaining parasite growth % (stronger effect = lower value) was -1.52%.

For the compound `COC(=O)[C@H](Cc1ccc(O[S+](=O)([O-])c2cccc3cnccc23)cc1)N(C)[S+](=O)([O-])c1ccc2cnccc2c1`, the remaining parasite growth % (stronger effect = lower value) was -0.184%.

In the case of `N[C@@H](Cc1ccc(O[S+](=O)([O-])c2cccc3cccnc23)cc1)C(=O)N1CCN(c2ccccc2)CC1`, the remaining parasite growth % (stronger effect = lower value) is 0.473%.

Take `O=C([C@H](Cc1ccc(O[S+](=O)([O-])c2cccnc2)cc1)N[S+](=O)([O-])c1cccc2cnccc12)N1CCN(c2ccccc2)CC1`: the remaining parasite growth % (stronger effect = lower value) turned out to be 0.0541%.

On to `O=C([C@H](Cc1ccc(O[S+](=O)([O-])c2cccc3cccnc23)cc1)N[S+](=O)([O-])c1cccnc1)N1CCN(c2ccccc2)CC1`, for which the remaining parasite growth % (stronger effect = lower value) is -0.283%.

Consider `N[C@@H](Cc1ccc(OS(=O)(=O)c2cccnc2)cc1)C(=O)N1CCN(c2ccccc2)CC1`, for which the remaining parasite growth % (stronger effect = lower value) came out at 41.2%.

As to `O=C([C@@H](Cc1ccc(O[S+](=O)([O-])c2cccnc2)cc1)N[S+](=O)([O-])c1cccc2cccnc12)N1CCN(c2ccccc2)CC1`, the remaining parasite growth % (stronger effect = lower value) is -1.01%.

Regarding `CNC1CCC(N(Cc2ccc(OC)c(-c3ccc(C#N)cc3)c2)C(=O)c2sc3ccccc3c2Cl)CC1` (stereo unspecified), the remaining parasite growth % (stronger effect = lower value) is -1.61%.

For the compound `O=C(NCCN1CCCC1)[C@H](Cc1ccc(OS(=O)(=O)c2cccc3cnccc23)cc1)NS(=O)(=O)c1cccc2cnccc12`, the remaining parasite growth % (stronger effect = lower value) is 0.578%.

In the case of `CN1CCN(C(=O)[C@H](Cc2ccc(O[S+](=O)([O-])c3cccc4cnccc34)cc2)N[S+](=O)([O-])c2cccc3cnccc23)CC1`, the remaining parasite growth % (stronger effect = lower value) came out at 10.3%.

On to `CC(C)(C)OC(=O)N[C@@H](Cc1ccc(O[S+](=O)([O-])c2cccnc2)cc1)C(=O)N1CCN(c2ccccc2)CC1`, for which the remaining parasite growth % (stronger effect = lower value) was -0.793%.

Test system in another assay: not listed separately
As to the kind of experiment: qHTS profiling for inhibitors of Plasmodium falciparum (DD2) proliferation (AID 743323; call rule not given here). The conditions noted are these: lower = more inhibition; at 28.7 µM (top of the series). The essentials: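 Parasite DNA quantified by SYBR Green fluorescence (ex 485, em 535 nm) after saponin/Triton lysis and overnight dark incubation. Cultures: 0.3% parasitemia, 2.5% hematocrit, 72 h, 37 C; data scaled between DMSO and 0.29 uM artemisinin.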
For `CC(C)(C)c1cc(O)c(CN)c(C(C)(C)C)c1`, the activity, percent of control amounted to 0.498%.

With `N[C@@H](Cc1ccc(O[S+](=O)([O-])c2cccc3cnccc23)cc1)C(=O)N1CCN(c2ccccc2)CC1`, the activity, percent of control is 3.27%.

On to `CC(C)(C)OC(=O)N[C@@H](Cc1ccc(O[S+](=O)([O-])c2cccc3cnccc23)cc1)C(=O)N1CCN(c2ccccc2)CC1`, for which the activity, percent of control is -0.0871%.

In the case of `COC(=O)[C@H](Cc1ccc(O[S+](=O)([O-])c2cccc3cnccc23)cc1)N(C)[S+](=O)([O-])c1ccc2cnccc2c1`, the activity, percent of control amounted to 3.76%.

On to `N[C@@H](Cc1ccc(O[S+](=O)([O-])c2cccc3cccnc23)cc1)C(=O)N1CCN(c2ccccc2)CC1`, for which the activity, percent of control amounted to 1%.

For `O=C([C@H](Cc1ccc(O[S+](=O)([O-])c2cccnc2)cc1)N[S+](=O)([O-])c1cccc2cnccc12)N1CCN(c2ccccc2)CC1`, the activity, percent of control turned out to be 4.11%.

Consider `O=C([C@H](Cc1ccc(O[S+](=O)([O-])c2cccc3cccnc23)cc1)N[S+](=O)([O-])c1cccnc1)N1CCN(c2ccccc2)CC1`, for which the activity, percent of control came to 0.179%.

Turning to `N[C@@H](Cc1ccc(OS(=O)(=O)c2cccnc2)cc1)C(=O)N1CCN(c2ccccc2)CC1`, the activity, percent of control is 15.1%.

As to `O=C([C@@H](Cc1ccc(O[S+](=O)([O-])c2cccnc2)cc1)N[S+](=O)([O-])c1cccc2cccnc12)N1CCN(c2ccccc2)CC1`, the activity, percent of control amounted to 0.464%.

Take `CNC1CCC(N(Cc2ccc(OC)c(-c3ccc(C#N)cc3)c2)C(=O)c2sc3ccccc3c2Cl)CC1` (stereo unspecified): the activity, percent of control is -0.637%.

For `O=C(NCCN1CCCC1)[C@H](Cc1ccc(OS(=O)(=O)c2cccc3cnccc23)cc1)NS(=O)(=O)c1cccc2cnccc12`, the activity, percent of control is 49.2%.

For `CN1CCN(C(=O)[C@H](Cc2ccc(O[S+](=O)([O-])c3cccc4cnccc34)cc2)N[S+](=O)([O-])c2cccc3cnccc23)CC1`, the activity, percent of control came out at 9.98%.

As for `CC(C)(C)OC(=O)N[C@@H](Cc1ccc(O[S+](=O)([O-])c2cccnc2)cc1)C(=O)N1CCN(c2ccccc2)CC1`, the activity, percent of control was determined as 0.682%.

Test system in a further assay: not listed separately
As to the kind of experiment: qHTS profiling for inhibitors of Plasmodium falciparum (HB3) proliferation (AID 743324).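 Further: 100% = DMSO vehicle wells and 0% = artemisinin-treated control wells.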 The note with it: Plasmodium falciparum HB3 blood-stage proliferation; at 28.7 µM (top of the series). The procedure, abridged: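 P. falciparum HB3 grown in erythrocytes (0.3% parasitemia, 2.5% hematocrit final) with compound for 72 h at 37 C, 5% CO2. Parasite DNA detected by SYBR Green after saponin/triton lysis overnight; normalized to 0.29 uM artemisinin and DMSO.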
Regarding `CC(C)(C)c1cc(O)c(CN)c(C(C)(C)C)c1`, the remaining proliferation (% of control), lower = more inhibition was -0.148%.

`N[C@@H](Cc1ccc(O[S+](=O)([O-])c2cccc3cnccc23)cc1)C(=O)N1CCN(c2ccccc2)CC1`: the remaining proliferation (% of control), lower = more inhibition is 1.2%.

`CC(C)(C)OC(=O)N[C@@H](Cc1ccc(O[S+](=O)([O-])c2cccc3cnccc23)cc1)C(=O)N1CCN(c2ccccc2)CC1`: the remaining proliferation (% of control), lower = more inhibition was -0.489%.

On to `COC(=O)[C@H](Cc1ccc(O[S+](=O)([O-])c2cccc3cnccc23)cc1)N(C)[S+](=O)([O-])c1ccc2cnccc2c1`, for which the remaining proliferation (% of control), lower = more inhibition amounted to 0.837%.

Consider `N[C@@H](Cc1ccc(O[S+](=O)([O-])c2cccc3cccnc23)cc1)C(=O)N1CCN(c2ccccc2)CC1`, for which the remaining proliferation (% of control), lower = more inhibition amounted to 0.538%.

In the case of `O=C([C@H](Cc1ccc(O[S+](=O)([O-])c2cccnc2)cc1)N[S+](=O)([O-])c1cccc2cnccc12)N1CCN(c2ccccc2)CC1`, the remaining proliferation (% of control), lower = more inhibition is 0.563%.

Consider `O=C([C@H](Cc1ccc(O[S+](=O)([O-])c2cccc3cccnc23)cc1)N[S+](=O)([O-])c1cccnc1)N1CCN(c2ccccc2)CC1`, for which the remaining proliferation (% of control), lower = more inhibition was -0.167%.

With `N[C@@H](Cc1ccc(OS(=O)(=O)c2cccnc2)cc1)C(=O)N1CCN(c2ccccc2)CC1`, the remaining proliferation (% of control), lower = more inhibition worked out at 27.8%.

`O=C([C@@H](Cc1ccc(O[S+](=O)([O-])c2cccnc2)cc1)N[S+](=O)([O-])c1cccc2cccnc12)N1CCN(c2ccccc2)CC1`: the remaining proliferation (% of control), lower = more inhibition was found to be 0.336%.

With `CNC1CCC(N(Cc2ccc(OC)c(-c3ccc(C#N)cc3)c2)C(=O)c2sc3ccccc3c2Cl)CC1` (stereo unspecified), the remaining proliferation (% of control), lower = more inhibition was -1.57%.

As to `O=C(NCCN1CCCC1)[C@H](Cc1ccc(OS(=O)(=O)c2cccc3cnccc23)cc1)NS(=O)(=O)c1cccc2cnccc12`, the remaining proliferation (% of control), lower = more inhibition is 1.37%.

In the case of `CN1CCN(C(=O)[C@H](Cc2ccc(O[S+](=O)([O-])c3cccc4cnccc34)cc2)N[S+](=O)([O-])c2cccc3cnccc23)CC1`, the remaining proliferation (% of control), lower = more inhibition amounted to 5.8%.

As for `CC(C)(C)OC(=O)N[C@@H](Cc1ccc(O[S+](=O)([O-])c2cccnc2)cc1)C(=O)N1CCN(c2ccccc2)CC1`, the remaining proliferation (% of control), lower = more inhibition was -0.169%.
